System: Vero E6 infected with SARS-CoV-2
Assay: SARS-CoV-2 infection rate relative to infected DMSO; higher = more infection, active = 60 or less
Details: 24 h

Row | SMILES | SARS-CoV-2 infection rate
1 | COc1ccc(C(=O)c2ccccc2)c(O)c1 [oxybenzone] (10 µM) | 102% (inactive)
2 | CCn1c(=O)c(-c2cc[nH]n2)cc2c(C)nc(N)nc21 [voxtalisib] (0.833333 µM) | 109% (inactive)
3 | Nc1c(-c2cccc(C(F)(F)F)c2)nsc1C(=O)O [amflutizole] (10 µM) | 108% (inactive)
4 | CCOC(=O)OC(C)OC(=O)[C@@H]1N2C(=O)[C@@H](NC(=O)[C@H](N)c3ccccc3)[C@H]2SC1(C)C (some centres undefined) [bacampicillin] (10 µM) | 114% (inactive)
5 | Cc1ccc(NC(=O)C2(c3ccc4c(c3)OC(F)(F)O4)CC2)nc1-c1cccc(C(=O)O)c1 [lumacaftor] (10 µM) | 114% (inactive)
6 | CS[C@H]1SC[C@H]2C(=O)N(C)[C@@H](C(C)C)C(=O)OC[C@@H](NC(=O)c3cnc4ccccc4n3)C(=O)N[C@@H](C)C(=O)N(C)[C@@H]1C(=O)N(C)[C@@H](C(C)C)C(=O)OC[C@@H](NC(=O)c1cnc3ccccc3n1)C(=O)N[C@@H](C)C(=O)N2C [echinomycin] (0.833333 µM) | 96% (inactive)
7 | CC(OC(=O)NCC1(CC(=O)O)CCCCC1)OC(=O)C(C)C (centres undefined) [gabapentin-enacarbil] (10 µM) | 112% (inactive)
8 | O=C(O)c1cn(C2CC2)c2cc(N3CCNCC3)c(F)cc2c1=O [ciprofloxacin] (10 µM) | 106% (inactive)
9 | Cc1ccc(/C=C2\CNC/C(=C\c3ccc(C)cc3)C2=O)cc1 (0.833333 µM) | 93% (inactive)
10 | CCCCC1CCC(c2nc(-c3ccncc3)no2)CC1 (centres undefined) (10 µM) | 104% (inactive)
11 | CCCCCN(C)CCC(O)(P(=O)(O)O)P(=O)(O)O [ibandronate] (10 µM) | 111% (inactive)
12 | Cc1cccc(C)c1NC(=O)c1ccc(N)cc1 [ameltolide] (10 µM) | 109% (inactive)
13 | O=C(NCCCN1CCOCC1)c1cnn2c(-c3ccccc3)cc(-c3ccccc3)nc12 [reversan] (10 µM) | 98% (inactive)
14 | O=C1CS[C@@H](c2ccccc2Cl)c2cc(Cl)ccc2N1 (racemic) (10 µM) | 89% (inactive)
15 | O=c1[nH]c2cc(C(F)(F)F)c(N3CCOCC3)cc2n(CP(=O)(O)O)c1=O (10 µM) | 99% (inactive)
16 | Cc1ccccc1C(=O)Nc1ccc(C(=O)N2CCCC(N(C)C)c3ccccc32)cc1 (centres undefined) [mozavaptan] (0.833333 µM) | 117% (inactive)
17 | COc1cc(C(=O)NCC2(N(C)C)CCCC2)cc(OC)c1OCc1ccccc1 (10 µM) | 77.5% (inactive)
18 | Cc1nnsc1C(=O)Nc1ccc(-n2nc(C(F)(F)F)cc2C(F)(F)F)cc1 (10 µM) | 106% (inactive)
19 | O=C(C1CCCCC1)N1CC(=O)N2CCc3ccccc3C2C1 (centres undefined) [praziquantel] (10 µM) | 106% (inactive)
20 | COc1ccc(S(=O)(=O)N2c3ccc(Cl)cc3[C@](O)(c3ccccc3Cl)[C@@H]2C(=O)N2CCC[C@H]2C(N)=O)cc1OC [relcovaptan] (10 µM) | 106% (inactive)

Row | SMILES | SARS-CoV-2 infection rate
21 | CN1CCC(Nc2ncc3ncnc(Nc4ccc(F)c(Cl)c4)c3n2)CC1 (10 µM) | 114% (inactive)
22 | COc1ccc2nc3[nH]nc(C)c3c(NCCOCCO)c2c1 (10 µM) | 111% (inactive)
23 | CC(C)(C)/[N+]([O-])=C/c1ccc(S(=O)(=O)O)cc1S(=O)(=O)O (10 µM) | 114% (inactive)
24 | Nc1ccc([As](=O)(O)O)cc1 [arsanilic-acid] (10 µM) | 103% (inactive)
25 | Nc1ccccc1S(N)(=O)=O [2-aminobenzenesulfonamide] (10 µM) | 108% (inactive)
26 | FC(F)(F)c1cccc(C2=CCN(CCc3ccc4ccccc4c3)CC2)c1 [xaliproden] (10 µM) | 108% (inactive)
27 | CC(=O)O[C@]1(C(C)=O)CC[C@H]2[C@@H]3C=C(C)C4=CC(=O)CC[C@@H]4[C@H]3CC[C@@]21C [nomegestrol-acetate] (10 µM) | 95% (inactive)
28 | Cc1cc(N2CCCCC2)nc2ccccc12 (10 µM) | 93% (inactive)
29 | Clc1ccc(C2=CCC[C@H]3CC[C@@H]2N3)cn1 (10 µM) | 110% (inactive)
30 | COc1ccc(CN(CCN(C)C)c2ccccn2)cc1 [mepyramine] (10 µM) | 106% (inactive)
31 | Cc1cccc(-c2[nH]c(C(C)(C)C)nc2-c2ccc3nccnc3c2)n1 (10 µM) | 100% (inactive)
32 | O=c1c(O)c(-c2cc(O)c(O)c(O)c2)oc2cc(O)cc(O)c12 [myricetin] (10 µM) | 110% (inactive)
33 | Oc1cccc(-c2nc(N3CCOCC3)c3oc4ncccc4c3n2)c1 (10 µM) | 118% (inactive)
34 | COC(=O)C1=C(C)NC(C)=C(C(=O)NCCCN2CCC(c3ccccc3)(c3ccccc3)CC2)C1c1ccc([N+](=O)[O-])cc1 (centres undefined) (0.833333 µM) | 98.5% (inactive)
35 | O=C(Nc1ccccc1-c1cn2c(CN3CCNCC3)csc2n1)c1cnc2ccccc2n1 (0.833333 µM) | 114% (inactive)
36 | Cc1cc(C(C#N)c2ccc(Cl)cc2)c(Cl)cc1NC(=O)c1cc(I)cc(I)c1O (centres undefined) [closantel] (10 µM) | 91.5% (inactive)
37 | NC1=N[C@@](c2cccc(-c3cncnc3)c2)(c2ccnc(C(F)F)c2)c2cccc(F)c21 (10 µM) | 92.5% (inactive)
38 | NC(=O)c1nc(F)cnc1O [favipiravir] (10 µM) | 104% (inactive)
39 | C[C@]12CC[C@@H]3c4ccc(OC(=O)c5ccccc5)cc4CC[C@H]3[C@@H]1CC[C@@H]2O [estradiol-benzoate] (10 µM) | 111% (inactive)

From the supplement of paper PMC13380429
